For assay [1], the system named is CRL-7250. Briefly: Cytotoxic Profiling of Annotated Libraries Using Quantitative High-Throughput Screening (AID 1296008). Particulars: Five cell lines viability, CellTiter-Glo ATP luminescence, 48-72 h; max response: active compounds read low. Summed up: (§1)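 Compounds were pin-transferred onto cells and incubated 48 or 72 hr at 37 degree Celsius, 95% humidity. CellTiter-Glo was added, plates sat 10 min at room temperature, then ATP-coupled luminescence was imaged as the viability read-out.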

The subject of assay [2] is HEK293. The description is as above. The settings on record: Five cell lines viability, CellTiter-Glo ATP luminescence, 48-72 h; max response: active compounds read low. Summed up: as §1
The subject of assay [3] is HaCat. Described as above. The settings on record: Five cell lines viability, CellTiter-Glo ATP luminescence, 48-72 h; max response: active compounds read low. Summed up:
as §1
A general note: In ATP-based viability assays light output follows the ATP content of the culture.

For assay [4], the system named is KB-3-1. Described as above. The settings on record: Five cell lines viability, CellTiter-Glo ATP luminescence, 48-72 h; max response: active compounds read low. Summed up: as §1
The test system of assay [5] is NIH3T3. The assay is described as above. Particulars: Five cell lines viability, CellTiter-Glo ATP luminescence, 48-72 h; max response: active compounds read low. Summed up: as §1
Assay [6] relates to MCC-13. Briefly: qHTS assay to identify novel small-molecules to repurpose for Merkel cell carcinoma treatment (AID 1296009). Particulars: MCC and control cell lines, CellTiter-Glo viability, 72 h; series mostly up to 46 µM. Summed up: (§2)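 Cells exposed to NPC (8-point) and MIPE (11-point) compound dilutions for 72 hr at 37 degree celsius; viability read by CellTiter-Glo luminescence, normalized to no-cell and DMSO in-plate controls.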
In general terms: Quantitative high-throughput screening tests each substance at several concentrations.

Assay [7] concerns MCC-26. The assay is described as above. Particulars: MCC and control cell lines, CellTiter-Glo viability, 72 h; series mostly up to 46 µM. Summed up:
as §2

“And” between values parts separate entries of the source, which are not always exact repeats. Equal values may be shown once. Inconclusive results are not listed. Values without a mark were called inactive. The source made the active and inactive calls. Calls come from the whole dose curve; as a rule, active = well fitted inhibition curve with a large enough effect; inconclusive = small, poorly fitted or top-dose-only effect; inactive = flat fitted curve, though single readings scatter.

The source of these data is PubChem BioAssay (NCATS).
% is set by controls: 0 for no effect and ±100 for the full control effect; potency is the fitted concentration of half-maximal effect.
Note: nearly all actives have a fitted effect of over 60% in size.

`CC(C)c1nn(-c2c(Cl)cccc2Cl)c2nc(Cc3ccc(OCCO)cc3)[nH]c(=O)c12`: the Potency is 29.1 nM (active) in assay [1]; 59 nM (active) and 36.6 nM (active) in assay [2]; 118 nM (active) and 231 nM (active) in assay [3]; 58 nM (active) in assay [4]; 93.5 nM (active) and 130 nM (active) in assay [5]; 105 nM (active) in assay [6].
For `Nc1ncnc2c1c(-c1cnc3[nH]ccc3c1)nn2C1CCCC1`, the Potency in assay [1] is 118 nM (active) and 920 nM (active); in assay [2], 1.48 µM (active) and 2.59 µM (active); in assay [3], 2.64 µM (active) and 1.84 µM (active); in assay [4] it was 1.66 µM (active) and 4.61 µM (active); in assay [5], 83.3 nM (active) and 517 nM (active); in assay [6], 4180 nM (active). Further, in assay [7], the Potency is 10500 nM (active).
As to `Cc1nc(N)ncc1-c1nc(N2CCOCC2)c2sc(C(C)(C)O)cc2n1`, the Potency in assay [1] was 2590 nM (active); in assay [2], 1.18 µM (active) and 1.3 µM (active); in assay [3], 41.8 nM (active) and 130 nM (active); in assay [4], 3660 nM (active); in assay [5] it was 1.87 µM (active) and 920 nM (active). In addition, the Potency entry in assay [6] is “inactive”.
In the case of `COC(=O)Nc1ccc(-c2nc(N3CCOCC3)c3cnn(C4CCN(Cc5cccnc5)CC4)c3n2)cc1`, the Potency in assay [1] is 118 nM (active) and 1.3 µM (active); in assay [2] it was 66.2 nM (active) and 1.46 µM (active); in assay [3], 13.2 µM (active); in assay [4], 132 nM (active) and 1.64 µM (active); in assay [5] it was 83.3 nM (active) and 920 nM (active); in assay [6] it was 14800 nM (active).
For `O=C(C=Cc1cccnc1)NCCCCC1CCN(C(=O)c2ccccc2)CC1`, the Potency in assay [1] was 74.3 nM (active); in assay [2], 7.4 nM (active); in assay [3] it was 0.372 µM (active); in assay [4] it was 13.2 nM (active); in assay [5] it was 37.2 nM (active); in assay [6], 52.6 nM (active). For the same molecule, the Potency in assay [7] is 20.9 nM (active).
On to `CC(=O)OCC(=O)[C@@]1(O)[C@H](C)C[C@H]2[C@@H]3C=C(C)C4=Cc5c(cnn5-c5ccccc5)C[C@]4(C)[C@@H]3[C@@H](O)C[C@@]21C`, for which the figures for the Potency in assay [1], in assay [2] and in assay [5] were 20900 nM (active), 13200 nM (active) and 14800 nM (active), respectively. In addition, the max response in assay [3] was -6.31%. In addition, the result in assay [4] was inactive. In addition, the Potency result in assay [6] and in assay [7] was “inactive” each time.
